Assay results from PubChem BioAssay (NCATS).
Inconclusive results are not listed. The source made the active and inactive calls. Unless noted, calls follow the shape of the dose curve; as a rule, active = well fitted curve in the direction sought with a large enough effect; inconclusive = small, poorly fitted or top-dose-only effect, or another doubt; inactive = no such curve, though single readings can be large; an effect the other way counts as inactive or inconclusive.

Columns and labels:
[1] = Cytotoxicity counterscreen for inhibitors of SARS-CoV-2 cell entry (AID 1645845; calls by dose curve; also: nearly all actives have a fitted effect of over 50% in size)
In short: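 ATP-content luminescence (ATPLite 1step, 15 min RT) read after 48 h compound exposure of Expi293F cells stably expressing human ACE2; normalized to cells-only wells and media-only wells.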

[2] = Primary qHTS to identify inhibitors of SARS-CoV-2 cell entry (AID 1645846; calls by dose curve; also: nearly all actives have a fitted effect of over 45% in size); settings: activity change, negative = inhibition: at 57.1 µM (top of the series) unless noted
In short: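 Data are normalized to wells receiving SARS-CoV-2-S pseudoparticles and those given bald particles. Entry signal was luciferase luminescence in stable hACE2 Expi293F cells, 48 hr post-infection, after 1 hr compound pretreatment.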

[3] = system: CRL-7250; assay: qHTS assay to identify novel small-molecules to repurpose for Merkel cell carcinoma treatment (AID 1296009); settings: MCC and control cell lines, CellTiter-Glo viability, 72 h; series mostly up to 92 µM; also: nearly all actives have a fitted effect of over 60% in size
In short: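 Cell viability, measured as CellTiter-Glo luminescence, was normalized between DMSO and no-cell wells. The cells had been exposed to 8- or 11-point compound dilutions for 72 hr at 37 degree celsius.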

[4] = system: Zika virus NS2B-NS3 protease (unlinked complex); assay: Primary screen GU Rhodamine qHTS for Zika virus inhibitors: Unlinked NS2B-NS3 protease assay (AID 1347159); also: nearly all actives have a fitted effect of over 60% in size
In short: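 Unlinked NS2B/NS3, 25 nM; Rhod110 peptide, 1.5 microM; compounds, up to 114 microM. Reaction run 15 min at RT in 10 mM Tris-HCl pH 8.0, 0.01% Tween 20; kinetic fluorescence change fitted with a 4-parameter Hill model.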

[5] = molecular target: Calcium and integrin-binding protein 1 (Homo sapiens) (UniProt Q99828); assay: Primary qHTS for Identification of Calcium Integrin Binding Protein 1 (CIB1) Competitor (AID 1508620);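 also: GST tagged CIB1 binding a fluorescein labelled alphaIIb integrin peptide tracer; top concentration of the series differs between compounds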
Calcium and integrin-binding protein 1 (Homo sapiens), sequence (Q99828 whole entry, looked up): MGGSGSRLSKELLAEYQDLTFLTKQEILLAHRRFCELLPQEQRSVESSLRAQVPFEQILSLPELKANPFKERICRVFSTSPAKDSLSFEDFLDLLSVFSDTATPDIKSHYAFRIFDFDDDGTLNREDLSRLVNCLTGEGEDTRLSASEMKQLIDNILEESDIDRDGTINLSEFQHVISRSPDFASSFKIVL
In short: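 CIB1-GST (1 uM final) and compound incubated 15 min at room temperature before adding FITC-alphaIIb peptide tracer (100 nM final). Competition for binding read by fluorescence polarization (ex 480, em 540) after another 15 min at room temperature.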

[6] = molecular target: Cytochrome P450 2D6 (Homo sapiens) (UniProt P10635); assay: Cytochrome P450 family 2 subfamily D member 6 (CYP2D6) small molecule antagonists: luciferase biochemical (cell-free) qHTS assay (AID 1645840; active = well fitted curve in the direction sought with a large enough effect in the repeat runs; an effect the other way counts as inactive or inconclusive; also: potency is read from the fitted curve at half-maximal effect; nearly all actives have a fitted effect of over 55% in size)
Cytochrome P450 2D6 (Homo sapiens), sequence (P10635 whole entry, looked up): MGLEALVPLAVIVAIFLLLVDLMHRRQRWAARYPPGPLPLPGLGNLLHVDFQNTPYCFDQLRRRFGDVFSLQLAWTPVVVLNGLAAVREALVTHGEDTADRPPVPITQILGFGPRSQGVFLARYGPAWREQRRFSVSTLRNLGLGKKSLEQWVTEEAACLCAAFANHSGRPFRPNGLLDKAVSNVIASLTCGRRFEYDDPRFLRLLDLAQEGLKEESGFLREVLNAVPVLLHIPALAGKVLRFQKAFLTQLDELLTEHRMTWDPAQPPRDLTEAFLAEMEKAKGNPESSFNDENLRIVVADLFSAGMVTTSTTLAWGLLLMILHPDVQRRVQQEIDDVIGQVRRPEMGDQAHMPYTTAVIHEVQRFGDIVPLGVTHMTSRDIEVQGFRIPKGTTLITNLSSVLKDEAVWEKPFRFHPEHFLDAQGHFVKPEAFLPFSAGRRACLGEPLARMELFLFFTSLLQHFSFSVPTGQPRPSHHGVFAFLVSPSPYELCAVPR
In short: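 P450-Glo CYP2D6 system: proluciferin substrate converted by enzyme to luciferin, read by luminescence proportional to activity. Enzyme-substrate mix with compound 10 min at room temperature, then NADPH regeneration 1 h before detection reagent.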

[7] = molecular target: Cytochrome P450 2C9 (Homo sapiens) (UniProt P11712); assay: Cytochrome P450 family 2 subfamily C member 9 (CYP2C9) small molecule antagonists: luciferase biochemical (cell-free) qHTS assay (AID 1645842; active = well fitted curve in the direction sought with a large enough effect in the repeat runs; an effect the other way counts as inactive or inconclusive; also: potency is read from the fitted curve at half-maximal effect; nearly all actives have a fitted effect of over 55% in size)
Cytochrome P450 2C9 (Homo sapiens), sequence (P11712 whole entry, looked up): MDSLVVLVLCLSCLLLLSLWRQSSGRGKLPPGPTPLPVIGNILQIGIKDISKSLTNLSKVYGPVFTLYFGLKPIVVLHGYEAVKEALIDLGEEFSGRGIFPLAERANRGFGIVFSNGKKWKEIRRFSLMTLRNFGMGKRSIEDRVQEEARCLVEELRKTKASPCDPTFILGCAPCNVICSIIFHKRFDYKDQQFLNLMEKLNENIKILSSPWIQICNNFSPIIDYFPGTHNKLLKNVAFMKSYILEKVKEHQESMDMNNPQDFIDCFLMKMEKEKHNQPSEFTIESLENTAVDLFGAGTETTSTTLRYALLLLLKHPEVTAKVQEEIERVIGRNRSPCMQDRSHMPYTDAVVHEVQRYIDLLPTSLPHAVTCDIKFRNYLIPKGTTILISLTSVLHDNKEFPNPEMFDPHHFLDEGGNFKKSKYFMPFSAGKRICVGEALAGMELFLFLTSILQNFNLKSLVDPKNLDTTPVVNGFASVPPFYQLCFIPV
In short: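 P450-Glo CYP2C9 system: proluciferin substrate with enzyme in mix containing 0.4% BSA, 10 min at room temperature, then NADPH regeneration solution added and incubated 1 h at 37C. Detection reagent stopped reaction; luminescence read after 20 min as RLU.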

[8] = Primary qHTS for inhibitors of nuclear receptor binding SET domain protein 2 (NSD2) in an isogenic RCH-ACV NSD2 p.E1099K mutant (9B) (AID 1645876); also: potency is read from the fitted curve at half-maximal effect; nearly all actives have a fitted effect of over 70% in size
[9] = Primary qHTS for inhibitors of nuclear receptor binding SET domain protein 2 (NSD2) in an RCH-ACV wild type WT cells (2C) (AID 1645877); also: potency is read from the fitted curve at half-maximal effect; nearly all actives have a fitted effect of over 70% in size
[10] = molecular target: Glutathione peroxidase 1 (Homo sapiens) (UniProt P07203); assay: Primary qHTS Assay for Inhibitors of Recombinant Selenoprotein Glutathione Peroxidase 1 (GPX1) (AID 1845191); also: nearly all actives have a fitted effect of over 65% in size
Glutathione peroxidase 1 (Homo sapiens), sequence (P07203 whole entry, looked up): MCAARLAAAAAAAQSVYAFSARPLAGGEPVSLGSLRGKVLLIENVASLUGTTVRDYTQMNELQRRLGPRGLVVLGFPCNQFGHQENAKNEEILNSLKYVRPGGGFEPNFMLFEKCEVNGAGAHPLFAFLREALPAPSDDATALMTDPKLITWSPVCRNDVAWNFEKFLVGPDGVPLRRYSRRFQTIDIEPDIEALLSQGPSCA
In short: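 NADPH consumption tracked by fluorescence at 340/450 nm between t=0 and t=15 min, room temperature. Final mix: 10 nM GPX1, 100 nM glutathione reductase, 1 mM GSH, 0.5 mM NADPH, 0.5 mM cumene hydroperoxide, 0.01% BSA; 30 min compound–enzyme preincubation.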

[11] = molecular target: Phospholipid hydroperoxide glutathione peroxidase GPX4 (Homo sapiens) (UniProt P36969); assay: Primary qHTS Assay for Inhibitors of Recombinant Selenoprotein Glutathione Peroxidase 4 (GPX4) (AID 1845192); also: nearly all actives have a fitted effect of over 65% in size
Phospholipid hydroperoxide glutathione peroxidase GPX4 (Homo sapiens), sequence (P36969 whole entry, looked up): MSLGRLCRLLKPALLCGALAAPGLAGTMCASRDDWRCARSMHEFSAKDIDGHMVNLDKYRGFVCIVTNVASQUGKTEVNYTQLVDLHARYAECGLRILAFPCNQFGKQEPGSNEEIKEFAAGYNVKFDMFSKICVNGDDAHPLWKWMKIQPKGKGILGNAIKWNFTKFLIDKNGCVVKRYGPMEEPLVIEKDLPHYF
In short: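 NADPH consumption followed by fluorescence at 340/450 nm, t=0 and after 15 min at room temperature. Reaction started with cumene hydroperoxide (0.5 mM final) after 30 min compound–GPX4 preincubation; final 200 nM GPX4, 100 nM GR, 1 mM GSH, 0.5 mM NADPH.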

[12] = molecular target: Luciferin 4-monooxygenase (Photinus pyralis) (UniProt P08659); assay: Primary firefly luciferase (FLuc) qHTS assay for identification of artifact compounds. (AID 1845220); settings: outcome: dose series up to 54.1 µM unless noted; also: nearly all actives have a fitted effect of over 60% in size
In short: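 Compounds sat 15 min at room temperature with 10 uM luciferin and 10 uM ATP (pH 7.6 Tris acetate). Firefly luciferase (10 nM final) was then added, and luminescence was read 5 min later. Data normalized to no-enzyme and DMSO controls were Hill-fitted.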

[13] = system: Nanoluciferase (engineered Oplophorus gracilirostris luciferase); assay: Primary Nanoluciferase (NLuc) qHTS assay for identification of artifact compounds. (AID 1845222)
In short: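 Luminescence from secreted NLuc (filtered, 1:55-diluted S16 cell medium) read 5 min after Nano-Glo substrate; compounds preincubated 15 min, RT. Hill fits of inhibition normalized to DMSO and no-enzyme.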

[14] = system: C33A; assay: Primary qHTS to identify gynecologic anti-cancer compounds using libraries of approved drugs and bioactive compounds (AID 1345084); settings: Gynecologic cancer cell panel viability, ATPlite luminescence, 48 h; series mostly up to 57.5 µM; also: nearly all actives have a fitted effect of over 55% in size
In short: (§1)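 Cytotoxicity screen measuring ATP content by luciferase luminescence. Each compound is applied at five concentrations for 48 h at 37 C with 5% CO2.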

[15] = system: CAOV3; assay: as above; settings: Gynecologic cancer cell panel viability, ATPlite luminescence, 48 h; series mostly up to 57.5 µM
In short: as §1

[16] = system: CASKI; assay: as above; settings: Gynecologic cancer cell panel viability, ATPlite luminescence, 48 h; series mostly up to 57.5 µM
In short: as §1

[17] = system: Es-2; assay: as above; settings: Gynecologic cancer cell panel viability, ATPlite luminescence, 48 h; series mostly up to 57.5 µM
In short: as §1

[18] = system: HeLa; assay: as above; settings: Gynecologic cancer cell panel viability, ATPlite luminescence, 48 h; series mostly up to 57.5 µM
In short: as §1

[19] = system: Hek293T; assay: as above; settings: Gynecologic cancer cell panel viability, ATPlite luminescence, 48 h, control line for the selectivity index; series mostly up to 57.5 µM
In short: as §1

[20] = system: JEG-3; assay: as above; settings: Gynecologic cancer cell panel viability, ATPlite luminescence, 48 h; series mostly up to 57.5 µM
In short: as §1

[21] = system: OV90; assay: as above; settings: Gynecologic cancer cell panel viability, ATPlite luminescence, 48 h; series mostly up to 57.5 µM
In short: as §1

[22] = system: PA-1; assay: as above; settings: Gynecologic cancer cell panel viability, ATPlite luminescence, 48 h; series mostly up to 57.5 µM
In short: as §1

[23] = system: Tov-21-G; assay: as above; settings: Gynecologic cancer cell panel viability, ATPlite luminescence, 48 h; series mostly up to 57.5 µM
In short: as §1

[24] = system: Tov112D; assay: as above; settings: Gynecologic cancer cell panel viability, ATPlite luminescence, 48 h; series mostly up to 57.5 µM
In short: as §1

Cc1nn(C)c2c1C(c1ccc(C(F)(F)F)cc1)C(C#N)=C(N)O2 (stereo unspecified)
inactive: Potency [1] | Potency [2] | Potency [3]

COc1cc(-c2cc(-c3ccc(N4CCNCC4)cc3)cnc2C)cc(OC)c1OC
inactive: Potency [1] | Potency [3]

NC1CCC(N[C@@H]2C[C@H]2c2ccccc2)CC1 (stereo partly specified)
inactive: Potency [1] | Potency [3]
-44.4%: activity change, negative = inhibition [2]

COCCOc1ccc(N2CCN(CCn3ncc4c3nc(N)n3nc(-c5ccco5)nc43)CC2)cc1
inactive: Potency [1] | Potency [3]
-15.3%: activity change, negative = inhibition [2]

CO[C@@H]1COCC[C@@H]1N[C@@H]1CC[C@@](C(=O)N2CCc3ncc(C(F)(F)F)cc3C2)(C(C)C)C1
inactive: Potency [1] | Potency [2] | Potency [3]

OC[C@H]1O[C@@H](Oc2cc(O)cc(/C=C/c3ccc(O)cc3)c2)[C@H](O)[C@@H](O)[C@@H]1O
inactive: Potency [1] | Potency [2] | Potency [3]

COCCCc1sc(-c2ccccc2)nc1C(=O)Nc1ccccc1-c1nc2cc(CN3CCCC3)cnc2s1
inactive: Potency [1] | Potency [2] | Potency [3]

CCCOc1ccn2c(C(C)=O)cc(-c3ccccc3S(C)(=O)=O)c2c1
inactive: Potency [1] | Potency [2] | Potency [3]

COc1ccc(-c2cnc3c(-c4cccc5ncccc45)cnn3c2)cc1
inactive: Potency [1] | Potency [2] | Potency [3]

CNc1nc(C)nc(N[C@H]2CCC[C@@H](C(=O)NCc3ccc(C#N)cc3C(F)(F)F)C2)n1
inactive: Potency [1] | Potency [2] | Potency [3]

CCS(=O)(=O)N1CCC([C@@H](C)n2c(C)c(C(=O)NCc3c(OC)cc(C)[nH]c3=O)c3ccccc32)CC1
inactive: Potency [1] | Potency [2] | Potency [3]

N#Cc1ccc(COC[C@H]2O[C@@H](n3c(NCc4ccc(Cl)c(Cl)c4)nc4c(N)ncnc43)[C@H](O)[C@@H]2O)cc1
inactive: Potency [1] | Potency [3]

C=C1C[C@@]2(O)O[C@@]3(C[C@H]2C(C)C)[C@@H](C)CC[C@@H]13
inactive: Potency [1] | Potency [2] | Potency [3]

CCNC(=O)CCC/C=C\C[C@@H]1[C@@H](/C=C/C(O)CCc2ccccc2)[C@@H](O)C[C@@H]1O (stereo partly specified)
-23.1%: activity change, negative = inhibition [2]
inactive: Potency [1] | Potency [3]

O=C1C(c2c(O)[nH]c3ccccc23)=Nc2ccccc21
inactive: Potency [1] | Potency [2] | Potency [3]

O=C(NCCN1CCC2(CC1)C(=O)NCN2c1cccc(F)c1)c1ccc2ccccc2c1
active: Potency [6] 2.68 µM | Potency [7] 12 µM | Potency [8] 9.16 µM | Potency [9] 9.16 µM
inactive: Potency [4] | Potency [5] | Potency [10] | Potency [11] | outcome [12] | Potency [13] | Potency [14] | Potency [15] | Potency [16] | Potency [17] | Potency [18] | Potency [19] | Potency [20] | Potency [21] | Potency [22] | Potency [23] | Potency [24]

Cc1cccc(-c2[nH]c(CNc3ccccc3F)nc2-c2ccc3ncnn3c2)n1
-32.1%: activity change, negative = inhibition [2]
inactive: Potency [3]
